Usually viability stands for a read-out of living cells in per cent, often relative to untreated cells. In general, inhibition refers to how much of the control response was suppressed.

19 compounds from PubChem BioAssay can be followed below.

Results filed as inconclusive are left out. The source made the active and inactive calls.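 How the source made its calls, unless noted: active means viability at or below 30% in both replicate assays; inconclusive means viability at or below 30% in just one of the two assays; inactive means the rest.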

Test [1] is described as follows: Her2 expression decrease, cell viability multiplex – SKBR3 breast tumor cells, AlphaScreen, ATP viability, primary screen (AID 461;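 active means Her2 level under about 52% in both replicate screens, with viability over 70% of control, limit read from the data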;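 on Her2 level: lower value means less Her2 protein in the cells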;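 on viability: percent of carrier control wells set as 100% viability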). As to conditions: SKBR3 Her2 protein level, 18-24 h, measured here: SKBR3 viability, ATP luminescence, at 10 µM.
Test [2] addresses Receptor tyrosine-protein kinase erbB-2 (Homo sapiens) (UniProt P04626). The test is described as above. As to conditions: 18-24 h, at 10 µM, stronger effect = lower value.
The nature of test [3]: reduced viability of SK-BR-3 breast cancer cells – cell-based, 24 h, human, pilot screen (AID 572;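 active means viability at or below 10% of carrier control in both of two separate runs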;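 further: compound exposure lasted between 18 and 24 h rather than exactly 24 h; 100% = carrier-treated control wells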). Particulars: SK-BR-3 viability, CellTiter-Glo luminescence, at 10 µM, stronger effect = lower value. In general terms: ATP-based viability assays read luminescence as a measure of living cells.
Test [4] in a line: HUVEC growth inhibition – cell-based, human, primary screen (AID 575).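 Further: 100% = median of untreated cell wells with 0.1% DMSO on each plate.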 Particulars: HUVEC proliferation, CellTiter-Glo luminescence, 72 h; at 10 µM; stronger effect = lower value.
Test [5] in a line: H69AR cell proliferation blockers – human, duplicate replicates, primary screen (AID 580;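 active means viability at or under a set limit in both replicates, limit being median viability minus 3 SD, cut at about 48% in these data, passing the limit was not always enough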;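 further: 100% = mean luminescence of untreated wells and 0% = no signal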). Particulars: H69AR lung tumor cells viability, ATP luminescence, 72 h; at 10 µM; stronger effect = lower value.
A short description of test [6]: MRP1 drug-resistance reversers in H69AR cells – cell-based, doxorubicin co-treatment, pilot screen (AID 601;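 active means viability loss from added drug above about 55%, and viability with drug at most 40%, in both replicates, limit read from the data, passing the limit was not always enough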). As to conditions: CellTiter-Glo, 72 h, at 10 µM; for differential viability (reversal): stronger effect = higher value.
A short description of test [7]: S. cerevisiae growth inhibition in restrictive medium, OD615, pilot screen, restrictive growth control, yeast lifespan reduction project (AID 706;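 active means growth inhibition above a set limit, 3 SD over mean compound inhibition, in both replicates, cut at about 43% in these data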;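 further: modified DeaD lifespan yeast strain shifted to restrictive glucose medium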). Particulars: OD615, 48 h, at 10 µM, stronger effect = higher value.
Test [8] can be described thus: doxorubicin toxicity protection in MRP-1 cells – H69AR cells, CellTiter-Glo, duplicate, MRP-1 activator project, pilot screen (AID 807;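 active means viability increase at or above a cutoff of the median across tested compounds plus 3 SD, cut at about 8.5% in these data, passing the limit was not always enough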;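 further: compound pretreatment 18-22 h then 72 h combined with doxorubicin; 0% = doxorubicin alone and 100% = vehicle without doxorubicin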). As to conditions: H69AR viability with doxorubicin, CellTiter-Glo luminescence; at 10 µM; stronger effect = higher value.
Test [9] is described as follows: viability of HCT116 without oncogenic beta-catenin – human colon tumor cells, pilot screen (AID 823;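 active means cell viability at or below a set limit in both duplicate runs, the limit being the all-compound median minus 4 SD, cut at about 23% in these data, passing the limit was not always enough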;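 further: 0% = wells killed by 20 µM Hyamine and 100% = untreated DMSO cell wells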). Particulars: HCT116 beta-catenin knockout viability, CellTiter-Glo, 60 h; at 10 µM; stronger effect = lower value.
Test [10] can be described thus: RAM pathway blockade in budding yeast – dse1pr::URA3 reporter, 5-FOA selection, pilot screen (AID 869;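 active means inhibition over a set limit, the all-compound mean plus 3 SD, in both replicate runs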;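 further: 0% = DMSO wells with no growth and 100% = 10 µM 1-NA-PP1 with full growth; RAM network block rescues cells from 5-FOA so hits raise OD615 growth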). As to conditions: S. cerevisiae dse1pr::URA3 5-FOA growth, OD615, 2 d; at 10 µM; stronger effect = higher value; strain carries analog-sensitive mutant Cbk1 kinase.
Test [11] in a line: RAM signaling pathway blockade in yeast – S. cerevisiae, Pdr1DBD-CYC8 efflux-inhibited sensitized strain, primary screen (AID 1298;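 active means RAM network inhibition above 8.4% in each of two replicates, 3 SD over the compound average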;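 further: 0% = DMSO untreated cells without growth and 100% = 10 µM 1-NA-PP1 full growth; higher means more yeast growth rescued from 5-FOA killing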). As to conditions: S. cerevisiae cbk1-as DSE1-URA3 strain, 5-FOA growth OD615, 2 d; at 50 µM; stronger effect = higher value.
A short description of test [12]: viability of PTEN-null HCT116 cells – cell-based, HCT116 clonal line, CellTiter-Glo, pilot screen (AID 824;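 active means viability at or below 27.92% in each of two runs, the all-compound median minus 4 SD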;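 further: 0% = 20 µM Hyamine control and 100% = vehicle cell control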). Particulars: HCT116 PTEN-deleted viability, 60 h, at 10 µM, stronger effect = lower value.
Where [13] appears, read: H69AR cells + 2 uM doxorubicin, measured here: viability with 2 uM doxorubicin, stronger effect = lower value.
Setting [14] is: H69AR cells, compound alone cytotoxicity.

Chain of Receptor tyrosine-protein kinase erbB-2 (Homo sapiens) (P04626 whole entry, looked up): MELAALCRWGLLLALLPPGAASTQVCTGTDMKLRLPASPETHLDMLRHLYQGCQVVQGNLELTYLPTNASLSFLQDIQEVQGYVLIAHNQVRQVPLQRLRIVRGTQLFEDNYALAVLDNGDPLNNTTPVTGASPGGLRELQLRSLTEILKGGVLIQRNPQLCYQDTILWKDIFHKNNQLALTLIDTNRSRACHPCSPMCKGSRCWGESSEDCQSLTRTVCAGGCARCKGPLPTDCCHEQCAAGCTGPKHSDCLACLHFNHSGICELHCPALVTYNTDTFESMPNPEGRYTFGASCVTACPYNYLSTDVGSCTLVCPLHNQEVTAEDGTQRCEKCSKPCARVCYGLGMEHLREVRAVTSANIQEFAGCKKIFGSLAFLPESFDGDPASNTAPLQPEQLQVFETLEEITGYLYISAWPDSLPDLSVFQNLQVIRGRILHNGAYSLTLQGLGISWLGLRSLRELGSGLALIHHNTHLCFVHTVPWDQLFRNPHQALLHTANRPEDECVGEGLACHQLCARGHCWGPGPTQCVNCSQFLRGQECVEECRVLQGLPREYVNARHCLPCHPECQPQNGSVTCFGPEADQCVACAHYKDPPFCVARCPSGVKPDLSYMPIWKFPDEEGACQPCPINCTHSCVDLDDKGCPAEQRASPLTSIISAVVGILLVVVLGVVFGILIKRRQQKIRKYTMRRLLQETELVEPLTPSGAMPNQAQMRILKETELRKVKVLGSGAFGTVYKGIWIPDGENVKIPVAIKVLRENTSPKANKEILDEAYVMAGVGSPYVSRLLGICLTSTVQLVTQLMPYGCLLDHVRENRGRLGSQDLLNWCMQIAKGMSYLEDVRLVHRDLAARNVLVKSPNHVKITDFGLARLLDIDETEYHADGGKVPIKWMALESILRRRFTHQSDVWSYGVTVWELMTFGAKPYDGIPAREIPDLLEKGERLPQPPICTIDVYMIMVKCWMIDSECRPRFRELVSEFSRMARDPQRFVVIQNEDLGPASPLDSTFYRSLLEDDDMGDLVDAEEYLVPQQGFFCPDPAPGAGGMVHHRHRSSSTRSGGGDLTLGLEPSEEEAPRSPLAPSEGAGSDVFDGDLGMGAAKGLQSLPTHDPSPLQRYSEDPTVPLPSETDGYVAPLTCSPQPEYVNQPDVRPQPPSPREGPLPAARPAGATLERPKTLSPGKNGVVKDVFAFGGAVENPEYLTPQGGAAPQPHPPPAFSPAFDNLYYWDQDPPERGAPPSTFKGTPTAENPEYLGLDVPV

As for `Cn1c([N+](=O)[O-])cnc1COC(N)=O`, the viability in test [1] is 108%; in test [3], 108% (inactive); in test [4] it was 102% (inactive); in test [5], 102% (inactive); in [6] (setting [13]), 85.7%; in [6] (setting [14]), 102%. Moreover, the Her2 level in test [2] was 105% (inactive). For the same compound, the differential viability (reversal) in test [6] (H69AR cells + 2 uM doxorubicin) is 16.2% (inactive).
Consider `C[C@]12CC[C@H]3[C@@H](CCC4=CC(=O)CC[C@@]43C)[C@@H]1CC[C@@H]2C(=O)CO`, for which the viability in test [1] was 106%; in test [3], 106% (inactive); in test [4], 56.6% (inactive); in test [5], 78.6% (inactive); in [6] (setting [13]), 94.9%; in test [6] (setting [14]), 78.6%. Further, the Her2 level in test [2] is 90.5% (inactive). In test [6] (H69AR cells + 2 uM doxorubicin), the differential viability (reversal) was -16.3% (inactive).
Take `CC(C)Sc1nc(O)c(Cc2ccccc2)c(=O)[nH]1`: in [7], the growth inhibition is -0.8% (inactive). In addition, in [8], the viability increase was -0.54% (inactive). Besides, the viability in test [9] is 104% (inactive). Also, the inhibition in test [10] is 2.81% (inactive). In addition, the RAM network inhibition in test [11] is 6.91% (inactive).
As for `CC(=O)O[C@]1(C(C)=O)CC[C@H]2[C@@H]3C=C(C)C4=CC(=O)CC[C@]4(C)[C@H]3CC[C@@]21C`, the viability in [1] was 97%; in test [3] it was 97% (inactive); in test [4], 113% (inactive); in test [5], 87.6% (inactive); in [6] (setting [13]) it was 64.3%; in [6] (setting [14]) it was 87.6%. Besides, in [2], the Her2 level was 88% (inactive). For the same compound, the differential viability (reversal) in test [6] (H69AR cells + 2 uM doxorubicin) is 23.2% (inactive).
On to `COc1ccc(NC(=O)CC2SC(=Nc3ccccc3)NC2=O)c(OC)c1` (centres undefined), for which, in [8], the viability increase was 2.03% (inactive). Besides, the results for the viability in test [9] and in test [12] were 93.4% (inactive) and 92% (inactive), respectively. In addition, in test [10], the inhibition is 2.23% (inactive). The RAM network inhibition in test [11] is 7.78% (inactive).
On to `Cc1nc2ccccc2c2nc3ccccc3n12`, for which, in test [7], the growth inhibition is 43.3% (active). Further, the viability increase in [8] was -0.65% (inactive). In test [12], the viability was 62.4% (inactive). Besides, the inhibition in test [10] is 3.25% (inactive). Further, the RAM network inhibition in [11] was 0.87% (inactive).
With `COc1ccccc1N1CCN(C(CNC(=O)c2ccco2)c2cccnc2)CC1` (centres undefined), the viability increase in [8] is -2.37% (inactive). For the same compound, the viability is 85% (inactive) in [9] and 77% (inactive) in test [12]. The inhibition in test [10] is 2.23% (inactive). In addition, the RAM network inhibition in [11] was -0.32% (inactive).
For `COc1ccc2cc(C(=O)Nc3c(C)n(C)n(-c4ccccc4)c3=O)sc(=O)c2c1OC` the same measures were -1.5% (inactive), 97.7% (inactive), 92.6% (inactive), 2.33% (inactive) and 0.16% (inactive).
In the case of `O=C1C(=C2CCCCC2)SC(=S)N1Cc1ccco1`, in test [8], the viability increase was -4.02% (inactive). Also, the viability in test [9] is 80.2% (inactive); in [12] it was 84.4% (inactive). The inhibition in test [10] was 0.825% (inactive). In addition, the RAM network inhibition in [11] was 2.66% (inactive).
`Clc1ccc(Cn2c(CN3CCCC3)nc3ccccc32)cc1`: the viability in test [1] is 92.5%; in test [3] it was 92.5% (inactive); in [4], 85.5% (inactive); in test [5] it was 73.3% (inactive); in test [6] (setting [13]), 85.9%; in test [6] (setting [14]), 73.3%. The Her2 level in test [2] is 112% (inactive). The differential viability (reversal) in test [6] (H69AR cells + 2 uM doxorubicin) was -12.6% (inactive).
On to `CC(C[N+](C)(C)C)OC(N)=O` (centres undefined), for which the viability was 101% in test [1]; 101% (inactive) in [3]; 97.5% (inactive) in test [4]; 99.4% (inactive) in test [5]; 98.3% in test [6] (setting [13]); 99.4% in [6] (setting [14]). Besides, in test [2], the Her2 level is 114% (inactive). In addition, in test [6] (H69AR cells + 2 uM doxorubicin), the differential viability (reversal) was 1.13% (inactive).
In the case of `OCCN(CCO)c1nc(N2CCCCC2)c2nc(N(CCO)CCO)nc(N3CCCCC3)c2n1`, the results for the viability in test [1], in [3] and in test [4] were 117%, 117% (inactive) and 79.6% (inactive), respectively. The Her2 level in [2] is 94.5% (inactive).
With `O=C(CSCc1ccco1)Nc1cc(C(F)(F)F)ccc1N1CCOCC1`, in [8], the viability increase is -5.7% (inactive). The viability in [9] was 63.4% (inactive); in [12], 79.1% (inactive). For the same compound, in test [10], the inhibition was 1.91% (inactive). The RAM network inhibition in [11] was 4.46% (inactive).
For `C[C@@H]1C[C@H]2[C@@H]3CCC4=CC(=O)C=C[C@]4(C)[C@@]3(F)[C@@H](O)C[C@]2(C)[C@@]1(O)C(=O)COP(=O)(O)O`, the viability in test [1] is 99%; in test [3], 99% (inactive); in test [4], 102% (inactive); in test [5], 97.9% (inactive); in test [6] (setting [13]), 122%; in test [6] (setting [14]), 97.9%. The Her2 level in test [2] is 125% (inactive). In addition, the differential viability (reversal) in [6] (H69AR cells + 2 uM doxorubicin) is -24.3% (inactive).
On to `CC1CCc2cc(F)cc3c(=O)c(C(=O)O)cn1c23` (centres undefined), for which the viability in test [1] is 104%; in test [3] it was 104% (inactive); in test [4], 98.5% (inactive); in test [5], 104% (inactive); in test [6] (setting [13]), 99.2%; in [6] (setting [14]), 104%. Besides, the Her2 level in [2] is 100% (inactive). For the same compound, the differential viability (reversal) in [6] (H69AR cells + 2 uM doxorubicin) was 4.35% (inactive).
As to `CCN1CCN(c2cc3c(cc2F)c(=O)c(C(=O)O)cn3C2CC2)CC1`, the viability is 103% in test [1]; 103% (inactive) in test [3]; 98.3% (inactive) in [4]; 92% (inactive) in test [5]; 88.8% in test [6] (setting [13]); 92% in test [6] (setting [14]). Further, in [2], the Her2 level is 98.5% (inactive). The differential viability (reversal) in test [6] (H69AR cells + 2 uM doxorubicin) was 3.18% (inactive).
With `Cc1cccc(Nc2ccccc2C(=O)O)c1C`, the viability is 85% in test [1]; 85% (inactive) in test [3]; 65.7% (inactive) in test [4]; 99.4% (inactive) in test [5]; 103% in test [6] (setting [13]); 99.4% in test [6] (setting [14]). Moreover, in test [2], the Her2 level is 105% (inactive). Also, the differential viability (reversal) in test [6] (H69AR cells + 2 uM doxorubicin) is -3.9% (inactive).
Consider `CC(Sc1nc2ccccc2s1)C(=O)N1CCOCC1` (centres undefined), for which the growth inhibition in test [7] is 2.68% (inactive). Besides, the viability increase in [8] is -3.03% (inactive). In addition, the viability in [9] was 95.9% (inactive). Besides, the inhibition in [10] was 1.84% (inactive). Moreover, the RAM network inhibition in [11] is 6.03% (inactive).
As for `O=C(CCCN1CC=C(n2c(=O)[nH]c3ccccc32)CC1)c1ccc(F)cc1`, the viability in [1] is 77%; in [3], 77% (inactive); in test [4], 98.4% (inactive); in [5], 86.2% (inactive); in test [6] (setting [13]), 75.1%; in test [6] (setting [14]), 86.2%. Moreover, the Her2 level in [2] is 103% (inactive). In addition, the differential viability (reversal) in [6] (H69AR cells + 2 uM doxorubicin) is 11.1% (inactive).
